These results are taken from PubChem BioAssay AID1346378 (National Center for Advancing Translational Sciences (NCATS), 2018).

The campaign covered roughly 420,000 compounds. About 540 (0.13%) were called active. The sample holds actives, similar compounds and a random draw of the others, so the mix is not that of the screen. A number with no mark means an inactive call. Rule as the data show it: active = activity change below about -50%; inconclusive = mostly about -30% to -49%; inactive = weaker than that.

Phosphatidylinositol 4-kinase type 2-alpha (Homo sapiens), sequence (Q9BTU6 whole entry, looked up): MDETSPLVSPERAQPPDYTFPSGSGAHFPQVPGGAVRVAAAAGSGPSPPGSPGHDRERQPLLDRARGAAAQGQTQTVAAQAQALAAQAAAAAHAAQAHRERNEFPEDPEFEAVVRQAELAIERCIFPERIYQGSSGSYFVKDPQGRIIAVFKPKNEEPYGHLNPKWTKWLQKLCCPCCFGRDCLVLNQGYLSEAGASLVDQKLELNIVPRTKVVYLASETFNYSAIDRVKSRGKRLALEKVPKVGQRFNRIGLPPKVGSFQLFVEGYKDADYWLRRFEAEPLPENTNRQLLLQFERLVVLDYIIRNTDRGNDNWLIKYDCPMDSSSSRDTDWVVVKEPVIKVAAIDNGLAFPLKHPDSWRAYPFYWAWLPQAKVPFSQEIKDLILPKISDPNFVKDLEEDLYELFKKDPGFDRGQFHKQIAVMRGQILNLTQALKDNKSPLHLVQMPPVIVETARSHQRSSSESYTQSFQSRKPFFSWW

The assay has as its target Phosphatidylinositol 4-kinase type 2-alpha (Homo sapiens) (UniProt Q9BTU6). As to the kind of experiment: qHTS for small molecular inhibitors of PI4K2A.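 Also: -100% = wells without enzyme as full effect.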 The note with it: purified PI4K2A, ADP-Glo luminescence, 1 h; at 76.9 µM, stronger effect = lower value. From the text:
The phosphatidylinositol 4-phosphate (PI4P) is emerging as a key regulator of lipid transfer in ER-membrane contact sites. The four different phosphatidylinositol 4-kinase (PI4K) enzymes generate PI4P in different membrane compartments supporting distinct cellular processes many of which are crucial for the maintenance of cellular integrity but also hijacked by intracellular pathogens. The goal of this screening project is to search for small molecular inhibitors of PI4K2A based on a high throughput screening strategy.The ADP-Glo assay was used as a starting point to develop a miniaturized version for HTS applications. To implement the HTS screen, the PI4K ADP-Glotrade mark Kinase assay (Promega, V9102) was miniaturized for the 1536-well format used at NCGC.
For the robotic screening, the ADP-Glo assay using the ADP-Glotrade mark Kinase Assay kit from Promega was miniaturized and optimized on 1536-well white solid bottom plates (Greiner Bio-one). The substrate, 1.2 mM PI, prepared in the assay buffer (40mM Tris pH7.5, 20mM MgCl2, 1mM EGTA, 0.4% Triton X-100, 0.5mM DTT, 0.5mg/ml BSA) and PI4K2A enzyme, diluted also in the assay buffer to 4ug/mL, were dispensed onto the plates in equal volumes (1microl/well), pinned with 23 nL/well tested compounds or control followed by dispensation of 1microl/well 300microM ATP. The plates were incubated for one hour. Then, 2 µL/well of ADP-Glo reagent was added and incubated for 40 minutes. Next, 4microL/well of Kinase Detection Buffer was added to the plates and incubated for additional 40 minutes. All incubation steps were performed at ambient temperature. The resulting luminescence signal was measured on Viewlux plate reader (PerkinElmer). Adenosine, a partial non-specific inhibitor, was used as a positive control at 100microM final concentration to assess the assay's quality and plate-to-plate reproducibility. We also used "no enzyme" control to gauge the assay's maximal potential inhibition (IC100).
Background: qHTS replaces the single test concentration by a dilution series.
In the case of `COCCCN1CCC(NC(=O)c2cc(Cl)c(N)c3c2OCC3)CC1`, the activity change, negative = inhibition is -0.718%.

As to `COc1cc(/C=C/C(N)=O)cc(OC)c1OC`, the activity change, negative = inhibition is -0.706%.

`Cc1cccc(C)c1NC(=O)c1ccc(N)cc1`: the activity change, negative = inhibition was 2.75%.

With `CCCC(=O)Nc1cc(C(=O)NCc2ccc(OC)cc2)ccc1S(=O)(=O)c1ccc(Cl)cc1`, the activity change, negative = inhibition was 1.05%.

As for `CCc1ccccc1NC(=O)Cc1ccc(NC(=O)N2CCCCc3ccccc32)cc1`, the activity change, negative = inhibition was -0.392%.

Turning to `Cc1cc2oc(C(=O)N(Cc3ccc(Cl)cc3)Cc3ccco3)c(C)c2cc1Cl`, the activity change, negative = inhibition was -5.36%.

In the case of `CCOC(=O)c1ccc(N2C(=O)c3[nH]nc(-c4ccccc4)c3C2c2ccc(C(C)C)cc2)cc1` (stereo not drawn), the activity change, negative = inhibition is 4.25%.

In the case of `CCCc1c2oc(C(=O)O)cc(=O)c2cc2c(=O)cc(C(=O)O)n(CC)c12`, the activity change, negative = inhibition was 0.586%.

For `CCOCCCNC(=O)c1c(NC(=O)Cc2coc3ccc(C)cc23)sc2c1CCC2`, the activity change, negative = inhibition is -1.23%.

On to `Cc1cc(C)c(NC(=O)CN2C(=O)c3cccnc3Oc3ccc(Cl)cc32)c(C)c1`, for which the activity change, negative = inhibition is -3.1%.

On to `Cc1ccc(CCNC(=O)c2ccc3c(c2)N(Cc2cc(C)ccc2C)C(=O)c2ccccc2S3=O)cc1` (stereo not drawn), for which the activity change, negative = inhibition was 3.89%.

As to `CCOC(=O)c1ccc(-c2ccc(/C=C(\C#N)C(=O)Nc3ccc(OCC)cc3)o2)cc1`, the activity change, negative = inhibition is -0.67%.

Take `Cc1ccc(CNC(=O)CSc2c(C)cnc3c2c(=O)n(C)c(=O)n3C)cc1`: the activity change, negative = inhibition was -1.23%.

On to `O=c1nc(N/N=C/c2ccco2)cn[nH]1`, for which the activity change, negative = inhibition was -22.5%.

In the case of `CO/N=C(/C(=O)N[C@@H]1C(=O)N2C(C(=O)O)=C(Cn3nnc(C)n3)CS[C@H]12)c1csc(N)n1`, the activity change, negative = inhibition was -10.8%.

Regarding `COc1ccc(/C=C/c2nc(C#N)c(NCc3ccc(F)cc3)o2)cc1OC`, the activity change, negative = inhibition was 3.37%.

As for `O=C(CC1C(=O)N(c2ccccc2)C(=O)N1CCc1cccs1)Nc1ccc(F)cc1` (stereo not drawn), the activity change, negative = inhibition was 3.68%.

Consider `Cc1cc(C)cc(-n2ccnc2SCC(=O)Nc2nc3ccccc3s2)c1`, for which the activity change, negative = inhibition was -3.54%.

As for `CCc1ccc2ncc3c(-c4ccc(C)cc4)nn(CC(=O)NCc4ccccc4)c3c2c1`, the activity change, negative = inhibition was 8.2%.

With `CCC(C)NC(=O)Cn1c(=O)n(-c2ccc(Cl)cc2)c(=O)c2c3c(sc21)CCCC3` (stereo not drawn), the activity change, negative = inhibition is -10.3%.

Consider `CN1CC[C@H](c2c(O)cc(O)c3c(=O)cc(-c4ccccc4Cl)oc23)[C@H](O)C1`, for which the activity change, negative = inhibition is -3.75%.

Consider `CCc1ccccc1NC(=O)c1ccc(F)c(S(=O)(=O)NC2CCCCCC2)c1`, for which the activity change, negative = inhibition is 3.89%.

Take `CCOc1ccc(NC(=O)CSc2c3c(nc4ccccc24)CCCC3)cc1`: the activity change, negative = inhibition is -3.16%.

On to `Cc1ccc(S(=O)(=O)c2cn(Cc3ccccc3)c3cc(N4CCCC4)c(F)cc3c2=O)c(C)c1`, for which the activity change, negative = inhibition was 2.36%.

As for `Nc1[nH][nH]c(=O)c1N=Nc1ccc2c(c1)OCO2`, the activity change, negative = inhibition is -6.7%.

Take `COc1cccc(C(=O)c2cc3ccc(O)cc3oc2=O)c1`: the activity change, negative = inhibition is -61.7% (active).

Take `CCN(CCCNC(=O)c1ccc(Sc2ccc(C)cc2)c(NC(C)=O)c1)c1cccc(C)c1`: the activity change, negative = inhibition was 2.25%.

For the compound `CCCCCn1c(=O)[nH]c2cc(C(=O)Nc3ccc(F)cc3)ccc2c1=O`, the activity change, negative = inhibition was 3.49%.

Regarding `COc1ccc(Cl)cc1NC(=O)CSc1nc(=O)[nH]c2c1CCCC2`, the activity change, negative = inhibition was 3.81%.

For `O=C(COC(=O)c1ccccc1)c1ccc2c(c1)OCCO2`, the activity change, negative = inhibition was -52.5% (active).

On to `Nc1c(C(=O)O)cnn1-c1ccccc1`, for which the activity change, negative = inhibition was -60.3% (active).

Regarding `CCS(=O)(=O)N1CCc2cc(C(=O)NCc3ccc(OC)cc3)ccc21`, the activity change, negative = inhibition was -0.384%.

Turning to `Cc1n[nH]c(=O)nc1N/N=C/c1cccs1`, the activity change, negative = inhibition was -51.8% (active).

As for `CC(=O)c1ccc(NC(=O)c2nc3nc(C)cc(C(F)F)n3n2)cc1`, the activity change, negative = inhibition was 0.438%.

As to `CC(C)Oc1ccc(/C=N/NC(=O)c2nnn(-c3nonc3N)c2CN(C)C2CCCCC2)cc1`, the activity change, negative = inhibition was -0.0382%.

For `CCCn1ccc2c(OCC(=O)NCc3ccc(F)cc3)cccc2c1=O`, the activity change, negative = inhibition was 1.12%.

As to `CCOC(=O)c1ccc(NC(=O)Cn2cc(S(=O)(=O)Cc3ccccc3F)c3ccccc32)cc1`, the activity change, negative = inhibition is -0.867%.

For the compound `CCOC(=O)c1cccc(NS(=O)(=O)c2cc(-c3cnc(C)o3)ccc2OC)c1`, the activity change, negative = inhibition was -9.3%.

With `CCC1=Nc2cc(C(=O)NCC(C)c3ccccc3)ccc2Sc2ccc(C)cc21` (stereo not drawn), the activity change, negative = inhibition is -0.814%.

On to `CSc1ccccc1N1CCN(CCCCCC(=O)NC2CCCc3ccccc32)CC1` (stereo not drawn), for which the activity change, negative = inhibition is 3.17%.

In the case of `COc1ccc(-c2cn3c(n2)sc2cc(C(=O)Nc4ccccc4F)ccc23)cc1`, the activity change, negative = inhibition is -4.68%.

In the case of `O=c1cc(-c2ccccc2)[nH]c2nc(Cl)ccc12`, the activity change, negative = inhibition is 3.68%.

As to `O=C1CSC(=S)N1/N=C/c1ccc(O)c([N+](=O)[O-])c1`, the activity change, negative = inhibition is -62.1% (active).

`CCC(=O)Nc1ccccc1-c1nc2ccccc2n(CC(=O)Nc2ccc(C)c(C)c2)c1=O`: the activity change, negative = inhibition was 0.486%.

As to `N#Cc1c(N2CCCCC2)nc(N)c2c(N)nc(SCC(=O)O)cc12`, the activity change, negative = inhibition is -59.8% (active).

For the compound `CCOc1ccc(NC(=O)Cn2c(C)ccc(C#N)c2=O)cc1`, the activity change, negative = inhibition was 1.57%.

For `CC(C)(C)c1ccc(C(=O)NCC(c2ccc(Cl)cc2)N2CCOCC2)cc1` (stereo not drawn), the activity change, negative = inhibition was 1.67%.

With `CC(=O)c1ccc(NC(=O)COc2ccccc2-c2nc(-c3ccccc3)no2)cc1`, the activity change, negative = inhibition is -0.609%.

`COc1ccc(OC)c(NC(=O)C2CCCN(S(=O)(=O)c3ccc4c(c3)CCCC(=O)N4)C2)c1` (stereo not drawn): the activity change, negative = inhibition was -2.64%.

With `Cc1ccc(C(=O)Nc2ccccc2F)cc1S(=O)(=O)N1CCOCC1`, the activity change, negative = inhibition is -6.24%.

In the case of `CCOc1ccccc1NC(=O)Cn1c(=O)n(-c2cccc(C)c2)c(=O)c2c1c1cc(OC)ccc1n2C`, the activity change, negative = inhibition is 5.68%.

In the case of `O=C(c1ccc2c(c1)N(Cc1ccccc1)C(=O)c1ccccc1S2(=O)=O)N1CCC(Cc2ccccc2)CC1`, the activity change, negative = inhibition is -3.09%.

Turning to `Cc1ccc(Oc2c(C(F)(F)F)oc3c(CN4CCCCC4)c(O)ccc3c2=O)cc1`, the activity change, negative = inhibition was -2.18%.
